Experimental data taken from the supplement of paper PMC6555819.

Columns and labels:
Assay in all cases: PBM binding z-score (relative to random genomic background probes); higher = stronger binding; sequences stand for … in GC…GCGATTGACAGCGTAGAATGAAGG
[1] = system: FXR:RXRa (NR concentration 270 nM, RXRa partner concentration 90 nM)
Summary of the method: (§1)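 Random background probes are the reference for binding z-scores. These scores derive from regression-normalized fluorescence on custom Agilent 4×180K protein-binding microarrays incubated 1 h with ligand-free nuclear receptor dimers. Binding was detected with antibodies against each partner (one per run).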

[2] = system: LXRa:RXRa (NR concentration 270 nM, RXRa partner concentration 90 nM)
Summary of the method: as §1

[3] = system: LXRa homodimer (NR concentration 270 nM)
Summary of the method: as §1

[4] = system: LXRb:RXRa (NR concentration 270 nM, RXRa partner concentration 90 nM)
Summary of the method: as §1

[5] = system: LXRb homodimer (NR concentration 270 nM)
Summary of the method: as §1

[6] = system: PPARa:RXRa (NR concentration 270 nM, RXRa partner concentration 90 nM)
Summary of the method: as §1

[7] = system: PPARg:RXRa (NR concentration 180 nM, RXRa partner concentration 90 nM)
Summary of the method: as §1

[8] = system: PPARg:RXRa 270nM:90nM, anti-RXR (NR concentration 270 nM, RXRa partner concentration 90 nM)
Summary of the method: as §1

[9] = system: PPARg:RXRa 30nM:10nM, anti-RXR (NR concentration 30 nM, RXRa partner concentration 10 nM)
Summary of the method: as §1

[10] = system: PPARg:RXRa 90nM:30nM, anti-RXR (NR concentration 90 nM, RXRa partner concentration 30 nM)
Summary of the method: as §1

[11] = system: PPARg:RXRa DBDmut IVT, anti-RXR (DBD mutation: RXRa K156A/R161A, NR concentration 270 nM, RXRa partner concentration 90 nM)
Summary of the method: as §1

[12] = system: PPARg:RXRa IVT, anti-PPARg (NR concentration 270 nM, RXRa partner concentration 90 nM)
Summary of the method: as §1

[13] = system: PPARg DBDmut:RXRa IVT, anti-PPARg (DBD mutation: PPARg1 K132A/R137A, NR concentration 270 nM, RXRa partner concentration 90 nM)
Summary of the method: as §1

[14] = system: PPARg DBDmut IVT, anti-PPARg (DBD mutation: PPARg1 K132A/R137A, NR concentration 270 nM)
Summary of the method: as §1

[15] = system: PPARg homodimer (NR concentration 180 nM)
Summary of the method: as §1

[16] = system: PXR:RXRa (NR concentration 270 nM, RXRa partner concentration 90 nM)
Summary of the method: as §1

[17] = system: PXR homodimer (NR concentration 270 nM)
Summary of the method: as §1

[18] = system: RARa:RXR (NR concentration 270 nM, RXRa partner concentration 90 nM)
Summary of the method: as §1

[19] = system: RARa homodimer (NR concentration 270 nM)
Summary of the method: as §1

[20] = system: RARb:RXRa (NR concentration 270 nM, RXRa partner concentration 90 nM)
Summary of the method: as §1

Sequence	PBM binding z-score [1]	PBM binding z-score [2]	PBM binding z-score [3]	PBM binding z-score [4]	PBM binding z-score [5]	PBM binding z-score [6]	PBM binding z-score [7]	PBM binding z-score [8]	PBM binding z-score [9]	PBM binding z-score [10]	PBM binding z-score [11]	PBM binding z-score [12]	PBM binding z-score [13]	PBM binding z-score [14]	PBM binding z-score [15]	PBM binding z-score [16]	PBM binding z-score [17]	PBM binding z-score [18]	PBM binding z-score [19]	PBM binding z-score [20]
GCTGCTAGGTCAAGTTGGTCAGCTAACGGGTACG	4.8	3.29	0.651	2.31	0.442	3.64	2.48	2.94	0.55	2.09	4.62	4.19	-0.715	-0.257	1.75	1.68	-0.361	2.19	0.462	4.38
ACTAGCAGGCCAAGTTTGGGTCTCTCAAACAAAG	-0.742	-0.825	-0.773	-0.616	-0.908	-0.417	-0.897	-0.524	-1.1	-0.853	0.491	0.0697	-1.53	-0.788	-1.17	-0.733	-0.734	-0.606	-1.44	0.382
CCTCTTAGTTGACCATAAGGGCAACCGAAGCTCG	0.875	0.419	0.345	0.647	0.541	0.868	0.219	0.342	-0.34	0.305	0.417	0.373	0.452	-0.136	1.43	0.861	0.453	1.04	0.928	1.7
TCTCGGAGGACACGGAGGTCAGAGCTTTCCAGAG	1.72	1.54	0.806	1.13	-1.06	2.22	0.548	1.54	1.85	1.75	1.26	1.06	-0.769	-1.39	1	2.45	2.46	2.29	-0.596	3.25
CGAACTAGGTCCAGGACAGTGAATCTCCGCACGC	-0.204	-0.571	-0.353	-0.95	-0.661	-0.195	0.3	-0.587	-0.632	-0.449	2.08	0.856	-0.489	-1.24	-0.302	-0.535	-0.312	-0.417	-0.0938	0.00636
CCGAATGGGGCAAGGTTACCATAACGCACAGCCA	0.248	0.895	-0.0673	0.899	-0.855	1.48	1.51	1.71	0.272	1.08	0.946	1.17	-0.387	-0.659	0.548	0.288	-0.323	0.909	-0.0739	1.75
TTCCCAAGGTGAGCTGAGGTCGTTGATCCAACTC	3.13	1.59	-0.148	0.959	-1.02	1.55	-0.346	0.767	-0.184	0.534	0.471	1.12	-1.17	-1.13	0.0355	4.98	0.698	2	-0.927	1.75
GCATATAGGTAATACAAGGTGAAAGACCGATTGT	1.32	2.31	0.0608	0.571	-0.236	1.46	1.65	1.57	0.368	0.978	3.84	3.44	0.445	0.718	0.0891	0.523	-0.102	1.49	0.624	0.568
GATACAGGGTCAAGGCCAAAGTACGCGTATTGAT	6.56	4.57	0.296	4.15	0.33	5.6	6.18	5.96	2.37	4.76	2.58	4.27	2.3	0.743	3.07	4.48	0.731	5.02	1.25	4.5
CGAACGAAGGCATGAGTTGATAGCAAATGCCGAT	-0.766	-0.753	-0.489	-0.751	-1.09	-0.568	0.575	-0.579	-0.739	-0.741	-0.501	-0.459	-1.26	-0.962	-0.786	-0.575	-0.461	-0.544	-0.843	-0.545
CCTGCTAGGTCATGGTCAGCCAATCTACAGTATG	3.64	2.66	-0.0941	1.68	-0.0584	3.49	2.75	2.89	0.768	1.98	4.43	3.74	0.352	0.0677	1.85	1.21	-0.386	2.49	0.141	3.9
TGAATGAGGTTGAAGATCAGGGAACGTGGCGTCG	0.0849	0.195	-0.576	-0.271	0.232	0.989	1.11	2.33	0.813	1.97	-0.653	0.294	0.451	0.38	-0.432	-0.193	-0.315	0.257	-0.208	0.206
TCGAGTAGGTTACCAATGGGGCATTCAGCTTTCT	0.0683	1.23	-0.798	0.966	-0.683	1.26	0.191	1.15	1.14	1.11	3.39	2.58	-0.0498	-0.456	-0.375	0.171	-0.622	0.273	-0.0206	0.992
ATCTCTAGGTAACCAAGTTCACTGAATGCCGAAC	0.969	1.87	2	1.58	1.09	2.25	1.1	1.54	0.634	1.2	3.89	3.32	0.487	1.47	1.17	3.1	3.34	1.64	0.615	1.9
CAAACTAGGTCACCGGAGGGTCAAAGTCCGCATG	5.69	5.1	1.95	4.16	0.645	5.86	8.8	7.65	4.96	7.5	8.31	8.77	2.75	0.546	4.78	5.16	0.605	6.42	1.73	4.89
AGAGCGAGGGCAATGAGTTGATAGCACGGGTGGC	-0.116	-0.109	-0.331	-0.283	-0.845	0.406	0.562	-0.152	-0.57	-0.736	0.771	0.253	0.00949	-1.18	-0.656	1.38	4.01	0.0108	-1	2.13
ACAGACAGGTGAGGGAAGGTAACTCAGCTGGACG	0.596	0.155	-0.368	-0.181	-0.443	0.389	0.791	-0.0319	-0.39	-0.182	0.476	0.747	0.431	-0.614	-0.102	-0.00447	-0.0527	0.343	-0.347	0.622
CGAACTAGGTCATTGACAGGTCAGTGAATAGTAA	4.77	4.22	2.06	3.2	0.218	5.01	7.86	6.55	3.81	6.32	8.05	7.99	2.07	0.617	3.26	3.56	0.482	5.11	0.887	4.25
TCTATTAGTTGATTAGGGCTACCGAAACAGCGGA	0.263	0.345	-0.0589	0.351	0.304	0.505	0.0193	2.26	3.84	2.98	1.71	0.487	0.367	0.888	1.29	0.181	0.128	0.22	0.748	0.309
CCTGCTAGGTAAATGGTCAGCTAAAGCAGCTCGC	-0.299	-0.376	-0.748	-0.628	-0.539	-0.0599	0.476	1.64	0.189	1.31	1.07	0.489	-1.23	-1.53	0.311	-0.268	-0.537	-0.118	-0.6	0.261
ATCTCTAGGTAAAGATAGTTCAGTGTATGCAAAT	0.705	4.16	0.797	0.893	0.581	1.05	0.827	0.452	0.59	0.44	1.71	1.89	0.591	1.15	1.3	1.32	0.866	1.11	0.968	0.53
AGAACGAGGACACGCTGAGTTGATAGCAGAGTAG	0.477	-0.638	-0.296	-0.945	-0.622	-0.44	0.748	-0.466	0.251	-0.327	1.51	1.16	-0.315	0.431	0.209	-0.361	0.196	-0.397	-0.0719	1.4
CTCGGAAGGTCGTGCTCAGGTGAGTATACCAAAC	1.88	1.55	-0.00824	1.29	-0.534	2.79	0.376	1.25	0.069	0.755	0.012	0.881	-0.0386	-0.266	0.944	1.55	-0.228	2.36	-0.507	2.5
TCTGCTAGGCCAACGATGGTCAGCTAATCTGCTA	-1.19	-0.741	-1.19	-1.05	-1.1	-0.375	-0.327	0.663	1.12	0.978	1.09	0.619	-0.0832	-1.02	-1.45	-0.538	-1.31	-0.793	-1.04	0.786
TGTCAAAGTTCAAAGGTAATGTAAGTATCCACAC	7.19	6.2	4.51	4.31	1.91	5.66	8.55	7.39	5.63	7.6	0.141	4.47	1.92	1.26	3.02	5.65	3.61	5.92	1.41	4.94
CCTCGGAGGACAGAAGGTTAGAGCTGTCCGCTTT	0.0561	0.0136	-0.236	-0.312	-1.14	-0.123	-0.506	-0.434	-0.944	-0.855	-0.501	-0.792	-1.88	-2.87	-0.233	-0.354	-0.764	0.0468	-1.07	1.12
TCTTGTAGATCAGCAGGTTAAGCAAGCTGGCCAA	0.0214	0.292	-0.676	0.24	-0.51	0.793	-0.47	1.26	2.15	1.62	1.37	0.191	-0.396	0.0188	-0.763	0.022	-0.446	0.058	-1.03	0.0308
GATTGTAGATCAAGGTTAAGAAAGACTAAGCTAA	-0.0604	0.349	-0.364	0.458	-0.63	1.72	1.47	2.51	0.605	2.28	1.55	1.67	-0.436	-0.166	-0.088	0.443	-0.271	0.732	-0.134	0.406
